{"source": "paper PMC7862700", "about": "“An all-to-all approach to the identification of sequence-specific readers for epigenetic DNA modifications on cytosine”", "experiment_in_all_cases": "DAPPL (digital affinity profiling via proximity ligation, sequencing); 10 mM Tris-HCl pH 7.5, 50 mM NaCl, 1 mM DTT, 4% glycerol, room temperature, 30 min; GST-TFs on glutathione beads, 16-mer random dsDNA library, 0.1% formaldehyde crosslink after washing; high values mean tight binding", "key": {"SPI1": {"target": "SPI1 (Homo sapiens, UniProt P17947 1-270)", "settings": "protein: recombinant; tags: N-terminal GST; dsDNA, one strand shown", "outline": "(§1)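 Binding signal is each hexamer's read frequency for a factor divided by its frequency in the tag-only sample. The factors were GST-fused human transcription factors from yeast, captured on glutathione beads, DNA-barcoded and pooled with that sample. Pools were incubated with 200 nmole of a random double-stranded 16-mer DNA library in Tris/NaCl/DTT/glycerol buffer at room temperature for 30 min, then washed, crosslinked with 0.1% formaldehyde, proximity-ligated with BsaI/T4 ligase (1 h, 37 °C), PCR-amplified and sequenced on an Illumina NextSeq500.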"}, "HSF1": {"target": "HSF1 (Homo sapiens, UniProt Q00613 1-529)", "sequence (Q00613 whole entry)": "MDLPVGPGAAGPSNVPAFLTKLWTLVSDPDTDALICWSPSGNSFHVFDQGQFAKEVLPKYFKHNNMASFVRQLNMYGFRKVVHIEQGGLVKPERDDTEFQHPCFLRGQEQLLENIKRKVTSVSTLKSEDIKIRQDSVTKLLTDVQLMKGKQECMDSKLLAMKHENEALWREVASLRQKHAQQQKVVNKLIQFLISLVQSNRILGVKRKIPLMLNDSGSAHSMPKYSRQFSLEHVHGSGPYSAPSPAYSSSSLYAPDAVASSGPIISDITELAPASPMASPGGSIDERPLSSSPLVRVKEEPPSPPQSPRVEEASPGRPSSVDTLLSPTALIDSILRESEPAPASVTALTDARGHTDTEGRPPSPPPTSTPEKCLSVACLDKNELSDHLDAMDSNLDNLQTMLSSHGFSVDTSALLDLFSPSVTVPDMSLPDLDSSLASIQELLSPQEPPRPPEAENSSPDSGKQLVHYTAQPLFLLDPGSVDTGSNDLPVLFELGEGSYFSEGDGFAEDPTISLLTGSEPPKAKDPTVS", "settings": "protein: recombinant; tags: N-terminal GST; chain copies: 3; dsDNA, one strand shown", "outline": "as §1"}, "SPIC": {"target": "T1, SPIC (Homo sapiens, UniProt Q8N5J4 1-248)", "T1 sequence": "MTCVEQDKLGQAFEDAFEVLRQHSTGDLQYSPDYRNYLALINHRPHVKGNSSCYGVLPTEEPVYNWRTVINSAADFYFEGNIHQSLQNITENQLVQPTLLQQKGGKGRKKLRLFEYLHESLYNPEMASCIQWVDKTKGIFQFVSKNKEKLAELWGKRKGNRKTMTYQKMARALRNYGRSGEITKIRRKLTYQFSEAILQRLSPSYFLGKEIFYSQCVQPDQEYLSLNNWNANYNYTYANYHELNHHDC", "settings": "protein: recombinant; tags: N-terminal GST; dsDNA, one strand shown", "outline": "as §1"}, "CRX": {"target": "CRX (Homo sapiens, UniProt O43186 1-299)", "sequence (O43186 whole entry)": "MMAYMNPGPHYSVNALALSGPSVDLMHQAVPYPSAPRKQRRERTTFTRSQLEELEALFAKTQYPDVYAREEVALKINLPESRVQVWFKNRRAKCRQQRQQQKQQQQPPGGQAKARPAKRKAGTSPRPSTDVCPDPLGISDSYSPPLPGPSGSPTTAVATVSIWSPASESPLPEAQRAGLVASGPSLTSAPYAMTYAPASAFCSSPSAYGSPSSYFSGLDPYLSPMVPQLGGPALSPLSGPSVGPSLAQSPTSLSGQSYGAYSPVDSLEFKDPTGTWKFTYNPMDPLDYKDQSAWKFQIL", "settings": "protein: recombinant; tags: N-terminal GST; dsDNA, one strand shown", "outline": "as §1"}, "ERF": {"target": "T2, ERF (Homo sapiens, UniProt P50548 1-548)", "T2 sequence": "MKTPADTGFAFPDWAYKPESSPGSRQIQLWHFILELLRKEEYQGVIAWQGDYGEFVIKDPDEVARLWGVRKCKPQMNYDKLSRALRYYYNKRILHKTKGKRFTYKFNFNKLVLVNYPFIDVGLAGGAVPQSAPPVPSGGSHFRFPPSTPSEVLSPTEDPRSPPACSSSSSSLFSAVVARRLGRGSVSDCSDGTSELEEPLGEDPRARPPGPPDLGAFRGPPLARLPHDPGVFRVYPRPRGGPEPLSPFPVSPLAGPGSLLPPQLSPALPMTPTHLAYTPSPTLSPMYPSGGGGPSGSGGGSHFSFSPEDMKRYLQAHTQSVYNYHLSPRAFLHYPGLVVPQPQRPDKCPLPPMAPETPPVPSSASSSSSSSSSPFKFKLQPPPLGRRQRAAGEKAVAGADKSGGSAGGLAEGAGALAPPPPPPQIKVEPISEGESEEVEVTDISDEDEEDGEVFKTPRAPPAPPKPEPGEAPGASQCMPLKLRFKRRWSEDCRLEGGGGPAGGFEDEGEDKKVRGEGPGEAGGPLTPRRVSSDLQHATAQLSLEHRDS", "settings": "protein: recombinant; tags: N-terminal GST; dsDNA, one strand shown", "outline": "as §1"}, "ETV7": {"target": "T3, ETV7 (Homo sapiens, UniProt Q9Y603 1-341)", "T3 sequence": "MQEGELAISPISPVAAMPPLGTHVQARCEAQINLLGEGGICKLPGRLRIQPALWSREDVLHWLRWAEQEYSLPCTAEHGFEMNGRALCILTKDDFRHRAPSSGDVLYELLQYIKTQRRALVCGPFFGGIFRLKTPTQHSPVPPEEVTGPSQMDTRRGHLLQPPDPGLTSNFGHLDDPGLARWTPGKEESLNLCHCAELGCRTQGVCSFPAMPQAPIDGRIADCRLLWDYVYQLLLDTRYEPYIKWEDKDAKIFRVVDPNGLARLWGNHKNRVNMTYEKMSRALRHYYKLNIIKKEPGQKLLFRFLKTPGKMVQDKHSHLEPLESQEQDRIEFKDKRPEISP", "settings": "protein: recombinant; tags: N-terminal GST; dsDNA, one strand shown", "outline": "as §1"}}}
{"sequence": "TCGAAA", "values": [{"measurement": "binding signal", "setting": "SPI1", "value": "1.02 fold enrichment (6-mer frequency, TF over GST control)"}, {"measurement": "binding signal", "setting": "HSF1", "value": "2.08 fold enrichment (6-mer frequency, TF over GST control)"}, {"measurement": "binding signal", "setting": "SPIC", "value": "1.06 fold enrichment (6-mer frequency, TF over GST control)"}, {"measurement": "binding signal", "setting": "CRX", "value": "1.16 fold enrichment (6-mer frequency, TF over GST control)"}, {"measurement": "binding signal", "setting": "ERF", "value": "1.01 fold enrichment (6-mer frequency, TF over GST control)"}, {"measurement": "binding signal", "setting": "ETV7", "value": "1.05 fold enrichment (6-mer frequency, TF over GST control)"}]}
